Seven molecules from PubChem BioAssay (NCI) can be followed below.

What all share (experiment): NCI-60 one-dose screen, 48 h (100 = growth as untreated, 0 = no growth, -100 = all killed)
Holding throughout (details): 10 µM unless noted

Assay [1] concerns NCI-H23 lung.
Assay [2] relates to NCI-H226 lung.
Assay [3] has as its system NCI-H322M lung.
Assay [4] relates to HOP-62 NSCLC.
Assay [5] relates to NCI-H460 lung.
The subject of assay [6] is HOP-92 NSCLC.
The test system of assay [7] is NCI-H522 lung.
The test system of assay [8] is A549/ATCC NSCLC.
For assay [9], the system named is 786-0 renal.
Assay [10] concerns COLO 205 colon.
In assay [11] the test system is DU-145 prostate.
The test system of assay [12] is K-562 leukemia.
The subject of assay [13] is MALME-3M melanoma.
Assay [14] concerns MDA-MB-231 breast.
Assay [15] has as its system RXF 393 renal.
For assay [16], the system named is SF-268 CNS.
Assay [17] deals with SF-295 CNS.
Assay [18] has as its system SF-539 CNS.
The subject of assay [19] is UACC-257 melanoma.
For assay [20], the system named is M14 melanoma.

Structures are written as SMILES. About 83,000 compounds went through this panel and 20% of them were active in at least one assay; those are over-represented in the sample as a whole.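 Step 1: grow cells in 96-well plates. Step 2: add test compound at a single concentration. Step 3: incubate 48 h. Step 4: record percent growth.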 Unmarked numbers belong to inactive results. The source made the active and inactive calls. The calls were made as follows: active = growth percent below 10; inactive = the rest.

As to `CCOC(=O)COc1c(OC)c(OC)cc2oc(-c3cccc(C(=O)Nc4ccc(Cl)cc4)c3)cc(=O)c12`, the growth is 62.9% in [1]; 76.2% in assay [2]; 108% in assay [3]; 54.9% in [4]; 83.5% in assay [5]; 52.6% in assay [6]. Besides, the growth in assay [7] is 46%; in [8], 77%; in [9], 49.5%; in [10], 39.8%; in assay [11], 64%; in [12], 23.2%. Further, the growth in [13] is 52%; in [14], 50.7%; in assay [15] it was 75.6%; in [16], 56.1%; in assay [17] it was 38.2%; in [18], 59.8%. Further, the growth in [19] was 77.2%; in [20], 33.9%.

As to `COc1cc2c(c(OC)c1OC)C(=O)CC(c1cccc(NC(=O)c3cc(N)ccc3Cl)c1)O2` (stereo not given), the growth in assay [1] is 71.9%; in assay [2], 54.3%; in assay [3], 89%; in [4] it was 77.3%; in [5], 67.2%; in assay [6], 69.5%. Besides, the growth in [7] is 8.06% (active); in assay [8], 71.5%; in [9], 84.7%; in [10], 86.2%; in assay [11], 47.3%; in assay [12], 15.6%. Further, the growth in assay [13] was 54%; in assay [14], 42.7%; in assay [15] it was 46%; in assay [16], 60.4%; in [17], 78.9%; in assay [18], 56.6%. Also, the growth in [19] is 64.9%; in assay [20], 56%.

For the molecule `COc1cccc(COc2ccc(NC(=O)Nc3ccc(Cl)c(C(F)(F)F)c3)cc2)c1`, the growth was 21.1% in assay [1]; 43.2% in [2]; 16.3% in assay [3]; 34.3% in [4]; 17.5% in assay [5]; 6.12% (active) in assay [6]. Moreover, the growth in assay [7] is 22.1%; in assay [8], 16%; in assay [9], 34.5%; in assay [10], 46.2%; in [11], 44.6%; in assay [12], 27.1%. In addition, the growth in assay [13] is 1.5% (active); in [14], 52%; in assay [15], 51.7%; in assay [16], 71.1%; in assay [17], 19.7%; in assay [18], 49.6%. Moreover, the values for the growth in assay [19] and in [20] were 60.9% and 62.6%, respectively.

With `Cc1sc(C(NC(=O)OCCn2c([N+](=O)[O-])cnc2C)C(F)(F)Cl)nc1-c1ccc(OC(F)(F)F)cc1` (stereo not given), the growth was -92% (active) in [1]; -65.2% (active) in assay [2]; -92.4% (active) in assay [3]; -89.7% (active) in [4]; -29.2% (active) in assay [5]; -82% (active) in assay [6]. Moreover, the growth in [7] was -86.1% (active); in assay [8], -81.3% (active); in assay [9], -91.3% (active); in [10], -74.2% (active); in [11] it was -70.4% (active); in assay [12] it was 0.935% (active). For the same molecule, the growth in assay [13] is -75% (active); in [14], -94.8% (active); in assay [15] it was -88.6% (active); in [16], -38.6% (active); in assay [17] it was -98.8% (active); in assay [18] it was -92.4% (active). The results for the growth in [19] and in [20] were -73% (active) and -67.5% (active), respectively.

As for `Cc1cccc(NC(=O)[C@]23CCC(C)(C)CC2C2=CCC4[C@@]5(C)C[C@@H](O)[C@H](O)[C@@](C)(CO)C5CC[C@@]4(C)[C@]2(C)CC3)c1` (stereo not given in full), the growth in [1] was -27.7% (active); in [2] it was -17.8% (active); in assay [3], 51.6%; in assay [4] it was 50.9%; in [5] it was -18.3% (active); in assay [6], -24.8% (active). Moreover, the growth in assay [7] is 10.8%; in assay [8], 21.1%; in [9], 22.7%; in [10] it was -31.7% (active); in assay [11] it was 32.2%; in assay [12], 15.5%. Besides, the growth in [13] was 28.3%; in [14], -19.1% (active); in assay [15], -49% (active); in assay [16] it was 41%; in assay [17], 4.56% (active); in assay [18], -2.33% (active). In addition, the growth in assay [19] is 39.8%; in assay [20], 36.1%.

With `CCN(CC)c1ccnc(CNCCSC(c2ccccc2)(c2ccccc2)c2ccc(OC)cc2)c1`, the growth in assay [1] is -41.8% (active); in assay [2], -7.73% (active); in [3], 21.8%; in [4], -10.2% (active); in [5], -87.3% (active); in assay [6], -30% (active). For the same molecule, the growth was -67.8% (active) in assay [7]; 2.36% (active) in assay [8]; -50.8% (active) in [9]; -74% (active) in assay [10]; -25.3% (active) in assay [11]; -23.6% (active) in assay [12]. Besides, the growth was -92.5% (active) in assay [13]; -45.5% (active) in [14]; -26% (active) in assay [15]; 4.54% (active) in [16]; -93.7% (active) in assay [17]; -95.8% (active) in assay [18]. Besides, the growth in assay [19] was -45.3% (active); in assay [20] it was -74.7% (active).

For the molecule `CCN1C(=O)/C(=N\N=C(/C)c2ccc3c(c2)Nc2ccccc2S3)c2cc(Cl)ccc21`, the growth is 50.4% in assay [1]; 66.7% in [2]; 91.3% in assay [3]; 92.9% in assay [4]; 63.4% in assay [5]; 29.8% in assay [6]. Further, the growth was 54% in [7]; 49.8% in assay [8]; 75% in assay [9]; 89.8% in assay [10]; 71.8% in [11]; 38.2% in assay [12]. The growth in assay [13] is 35.9%; in [14] it was 66.8%; in [15], 65.9%; in assay [16] it was 43.8%; in assay [17] it was 43.2%; in assay [18], 73.3%. For the same molecule, the growth is 25.7% in assay [19] and 67.5% in assay [20].
